Data on 42 sequences can be found in paper PMC7819943, “Rice protein-binding microarrays: a tool to detect cis-acting elements near promoter regions in rice”.

In all, about 35,000 sequences were measured (“fluorescence intensity (a.u.)”: median about 10,000, highest 2% from about 52,000 on). This is one part of a sample in which the highest values are shown more often than they occur.

This assay has as its target T1, OsWOX13 (Oryza sativa, UniProt Q5QMM3 1-267).
T1 sequence: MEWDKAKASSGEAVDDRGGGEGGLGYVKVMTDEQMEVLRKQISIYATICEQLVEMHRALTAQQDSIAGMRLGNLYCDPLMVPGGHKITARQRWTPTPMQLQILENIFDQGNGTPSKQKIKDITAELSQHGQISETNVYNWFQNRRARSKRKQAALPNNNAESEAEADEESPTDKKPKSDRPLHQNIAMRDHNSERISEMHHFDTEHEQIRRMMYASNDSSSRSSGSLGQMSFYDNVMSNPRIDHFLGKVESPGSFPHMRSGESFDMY
Put plainly: protein-binding microarray (RPBM); PBS, 2% BSA, 51.3 ng/ul salmon testes DNA, 50 uM zinc acetate, 200 nM TF, 25 C, 1 h; high values mean tight binding. As to conditions: protein: recombinant; tags: N-terminal polyhistidine and DsRed monomer fusion (pET32a); label: CyDye5-dUTP incorporated in the synthesized complementary strand; 3' TTTTT single-stranded linker to array surface; dsDNA, one strand shown. In outline:
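For the binding signal, per-feature fluorescence intensity was read in arbitrary units on an Axon 4000B scanner. Before scanning, a 2% BSA-blocked custom Agilent array made double-stranded with Cy5-dUTP was washed after 1 h at 25 °C with 200 nM protein and 50 µM zinc acetate. The proteins were Ni–NTA-purified transcription factors with N-terminal polyhistidine and DsRed fusions, expressed in E. coli BL21-CodonPlus.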
Consider “CGTCTGGGGTTTGATTGGGATTGAGGCGAATTCGGGCGGTCGGAGTCACCTAGTGCAG”, for which the binding signal is 34000 fluorescence intensity (a.u.).
For “ATATGATAGAAAAGTTGTGTATGTATGAAATGTTTGATGTCGGAGTCACCTAGTGCAG” the value was 9060 fluorescence intensity (a.u.); for “TGAAAGAAGAGATGATTGGGAAACACCATTAATAGGGTGGCGGAGTCACCTAGTGCAG”, 10500 fluorescence intensity (a.u.); for “ATTAATTAGCTCTAGATTAAGCTAATTGCCATCAATGGCTCGGAGTCACCTAGTGCAG”, 46400 fluorescence intensity (a.u.).
For “ATATATATATATATATATATATATATATTATCGCTAATAACGGAGTCACCTAGTGCAG” the value was 31200 fluorescence intensity (a.u.); for “CAGGTGCTCTAACTACTATGTAATTGAACCACTGACATGTCGGAGTCACCTAGTGCAG”, 5510 fluorescence intensity (a.u.); for “TTCCGGTTCCTGATTGCTTGCTCCACCGATTGACCGATCGCGGAGTCACCTAGTGCAG”, 18100 fluorescence intensity (a.u.).
As for “AGGGAAAGTTGTGATTGAGGGAGGATGTTAGATAATGTTACGGAGTCACCTAGTGCAG”, the figure is 10100 fluorescence intensity (a.u.); as for “AGTGATTATAATATTGTTCACAAATTTACAAACCTCTCATCGGAGTCACCTAGTGCAG”, 36700 fluorescence intensity (a.u.); as for “ACTCAGTATACACTAATTAGCAATTATTACCGAAATTGTACGGAGTCACCTAGTGCAG”, 23400 fluorescence intensity (a.u.).
In the case of “GTGATAATGTCCATCAATCTAGCAAATCATTCTCACAACGCGGAGTCACCTAGTGCAG”, the binding signal was 26800 fluorescence intensity (a.u.).
As for “TATAATTTAAATTCAAATTTGAATCGGGTATGTAAACTTTCGGAGTCACCTAGTGCAG”, the figure is 15500 fluorescence intensity (a.u.); as for “CAAAACTAAAATGTTATCATATAATTATATATTTAAGACCCGGAGTCACCTAGTGCAG”, 8760 fluorescence intensity (a.u.); as for “CAATGGTAAATTTATCCAGTCCAAAGTGAAAATATATGGTCGGAGTCACCTAGTGCAG”, 3960 fluorescence intensity (a.u.).
As for “GTGATTGACTGATTGTGTGATTGTGTGAAGTGTATTGGTTCGGAGTCACCTAGTGCAG”, the figure is 65000 fluorescence intensity (a.u.); as for “ATCTTAATTGAAACAAACACAGCTTTAGTATATGCATGTCCGGAGTCACCTAGTGCAG”, 58900 fluorescence intensity (a.u.).
As for “AATGTAATGTAACAAATTTGTCTAAAAGGATTGAACTTGGCGGAGTCACCTAGTGCAG”, the figure is 12400 fluorescence intensity (a.u.).
Consider “CAGAATTGAGAGTTCACATATCCTCAGTGGTCAGAGTTCACGGAGTCACCTAGTGCAG”, for which the binding signal was 6100 fluorescence intensity (a.u.).
As for “AACAATTTGATCAAGAGTTGACCGAGATAATCCCACTTGCCGGAGTCACCTAGTGCAG”, the figure is 4370 fluorescence intensity (a.u.); as for “AGTTGATTGGTAAAGTGACATGCTTGAACACTGTTGGAGCCGGAGTCACCTAGTGCAG”, 54000 fluorescence intensity (a.u.).
For the sequence “CCTTAATTACATTGTATATAGTGATGTATGATTTATTTTACGGAGTCACCTAGTGCAG”, the binding signal was 14700 fluorescence intensity (a.u.).
For “TATTCAAATCATTTAAGTAATTATTTATTCTTTTCATATCCGGAGTCACCTAGTGCAG” the value was 10000 fluorescence intensity (a.u.); for “TAGGTGATTAGTTGATTAATTAATCTTGAGCTCCTCCTAACGGAGTCACCTAGTGCAG”, 58800 fluorescence intensity (a.u.); for “TATGATATGTCAAATCCTATAATTTCTTCGTCCCAAAATGCGGAGTCACCTAGTGCAG”, 3440 fluorescence intensity (a.u.).
For “TCGCTATAATTGACAGCGACCCTACCTTGGGCCACCGGACCGGAGTCACCTAGTGCAG” the value was 57100 fluorescence intensity (a.u.); for “CTATCTCATTGCTTAATTGGTCATATAATTGGGCTGAGTGCGGAGTCACCTAGTGCAG”, 16900 fluorescence intensity (a.u.); for “CTTATTATAAAGATTTAATTATAACAAATATAATGGTATGCGGAGTCACCTAGTGCAG”, 4800 fluorescence intensity (a.u.).
For “CAACTAAACTTTTAATTTTAGCATAAACTAAACAGACCCACGGAGTCACCTAGTGCAG” the value was 5430 fluorescence intensity (a.u.); for “TGGCAATGATTTATACTTCAATCATAATTGTTTGCTTAGGCGGAGTCACCTAGTGCAG”, 24000 fluorescence intensity (a.u.); for “TGTTTGATTATGTTCAATCATTGCAAATCATGTCATCTGTCGGAGTCACCTAGTGCAG”, 45900 fluorescence intensity (a.u.).
As to “TATAATTGTTACTGTTAATTGAGGTGGGAAATACCAGGTGCGGAGTCACCTAGTGCAG”, the binding signal is 53500 fluorescence intensity (a.u.).
For “GATTAATTAATTAATCTCAATGATGGTAAATACATTCCCACGGAGTCACCTAGTGCAG”, the binding signal is 63100 fluorescence intensity (a.u.).
For “AAATAATGTACAAAAGGTGATAGATGAAACAATAAAGTAGCGGAGTCACCTAGTGCAG” the value was 4460 fluorescence intensity (a.u.); for “GAATAGACCGAAATTAATTAAGGCAGTAATCACCCAGATGCGGAGTCACCTAGTGCAG”, 16100 fluorescence intensity (a.u.).
For “CTCCTTAATTTACTTATTTGTCTTTAATTGGTTCTCGCACCGGAGTCACCTAGTGCAG” the value was 33700 fluorescence intensity (a.u.); for “ACCCACCCTTCAATTAGCCTGTGAATTACTACTTTCTAATCGGAGTCACCTAGTGCAG”, 7460 fluorescence intensity (a.u.); for “GCTTAATTGAAGGAGCCATGGCAGCTGTCCTCTCCCGCCGCGGAGTCACCTAGTGCAG”, 53200 fluorescence intensity (a.u.).
As for “TGCTAGAATGATTTACGTTATGAAACTGAGGGAGTACATCCGGAGTCACCTAGTGCAG”, the figure is 5380 fluorescence intensity (a.u.).
With “AGGGAATTTTATGATTTGCATTGGTGCTGAGGTCAAACCCCGGAGTCACCTAGTGCAG”, the binding signal is 7180 fluorescence intensity (a.u.).
As for “TGGAAATTGATGGAGGATGATCTGCAATTAGAAAGAAGAACGGAGTCACCTAGTGCAG”, the binding signal is 29700 fluorescence intensity (a.u.).
As for “TTTGTGATTAAGCTCTTGGTCTCGTCTCCGCGAGCTCAGCCGGAGTCACCTAGTGCAG”, the figure is 5540 fluorescence intensity (a.u.).
For “GTCTCTGTCTCTCGCTCTGATTGAAGTGTTCTGCTGCCATCGGAGTCACCTAGTGCAG” the value was 20400 fluorescence intensity (a.u.).
